The structures appear in SMILES notation. About 1,100 (48%) of roughly 2,300 compounds were called active. How the calls were made is not given here. So high a share suggests a set chosen from earlier hits. The list shows a part of the results. Measured potencies and affinities stand elsewhere.

This test in a line: S. typhi counter-screen signal inhibition – fluorescence, 4 h, counter-screen for PhoP regulon inhibitor project, dose response (AID 2384). To be noted: S. typhi GFP reporter counter-screen; series mostly up to 150 µM. In general terms: The purpose of a counterscreen is to sort out artefacts and off-target activity.
With `O=C(Nc1ccncc1)c1cc(-c2ccccn2)nc2ccccc12`, the inhibition (usually the drop in the measured response relative to a control, in per cent) is “inactive”.

As to `CC(C)[C@H](NC(=O)c1ccccc1Cl)C(=O)Nc1nc(-c2ccccn2)cs1`, the inhibition entry was “inactive”.

In the case of `Cn1cc(S(=O)(=O)Nc2ccc(OC(F)(F)F)cc2)c(=O)n(C)c1=O`, the inhibition result is “inactive”.

In the case of `CC(C)NC(=O)CN1CCN(Cc2nc(C(c3ccccc3)c3ccccc3)no2)CC1`, the inhibition entry was “inactive”.

`O=C(O)c1cc2cc(F)ccc2[nH]1`: the inhibition result was “inactive”.

For the molecule `COc1c(C(=O)N2CCCC2)ccc2ccccc12`, the inhibition result is “inactive”.

As to `COc1ccc2c(C(=O)CCl)c[nH]c2c1`, the inhibition result was “inactive”.

On to `CCN1CCN(C(=O)/C=C/c2cccc(Cl)c2)CC1`, for which the inhibition entry is “inactive”.

On to `CCN1CCN(C(=O)Cc2coc3cc(C)cc(C)c23)CC1`, for which the inhibition result is “inactive”.

For the molecule `Cc1c(Cl)cccc1NC(=O)C1CCN(S(C)(=O)=O)CC1`, the inhibition result is “inactive”.

In the case of `COCc1ccc(C(=O)Nc2ccc(C(=O)O)cc2)o1`, the inhibition result is “inactive”.

Regarding `COc1cccc(OC)c1C(=O)Nc1ccc(N2CCN(S(C)(=O)=O)CC2)cc1`, the inhibition result was “inactive”.

With `CCOC(=O)Cc1[nH]nc2c1C(c1ccoc1)C(C#N)=C(N)O2` (centres undefined), the inhibition result was “inactive”.

In the case of `O=C1c2ccccc2C(=O)C1(CO)c1ccc(OC(F)F)cc1`, the inhibition entry is “inactive”.

On to `O=c1c2ccccc2nc(-c2cccc(Cl)c2)n1O`, for which the inhibition entry was “inactive”.

Consider `COc1ccc(C(=O)O/N=C2\C(=O)N(C)c3ccccc32)cc1`, for which the inhibition result is “inactive”.

In the case of `Cc1nc(SCC(=O)N2c3ccccc3Sc3ccccc32)n[nH]1`, the inhibition result is “inactive”.

Take `CC(=O)NCCn1c(SCc2ccccc2C)nc2ccccc2c1=O`: the inhibition result is “inactive”.

Consider `Cc1ccn2cc(C(=O)Nc3nnc(C)s3)nc2c1`, for which the inhibition result is “inactive”.

For the molecule `Cc1cccc(N/N=C/c2ccc(O)c(O)c2O)c1`, the inhibition entry was “inactive”.

`O=C(NCCO)C(=O)c1c(-c2ccc(Cl)cc2)cc2ccccn12`: the inhibition entry was “inactive”.

For `CC(C)c1ccc(C2C(C#N)=C(N)Oc3c2oc(CO)cc3=O)cc1` (centres undefined), the inhibition result was “inactive”.

Turning to `COc1ccc(NS(=O)(=O)c2cccc(NC(=O)c3ccccn3)c2)cc1`, the inhibition result was “inactive”.

Take `O=C(NC(=C(Cl)Cl)S(=O)(=O)c1ccc(Cl)cc1)c1ccccc1`: the inhibition entry was “inactive”.

`CCN(CC)CCNC(=O)c1cccc(NC(=O)C(=O)c2cc(Br)ccc2NC(C)=O)c1`: the inhibition entry was “inactive”.

As for `O=C(CCl)Nc1nccs1`, the inhibition result is “inactive”.

Consider `CCCN1C(=O)c2ccc(C(=O)Nc3nccs3)cc2C1=O`, for which the inhibition result was “inactive”.

For `O=C(NCc1cccnc1)c1ccc(Cl)cc1[N+](=O)[O-]`, the inhibition result is “inactive”.

As to `O=C(Nc1ccccc1)Nc1cccc(Cl)c1`, the inhibition entry is “inactive”.

With `Nc1ccc(S(=O)(=O)Nc2nccs2)cc1`, the inhibition result was “inactive”.

With `O=C(NCc1ccco1)c1ccc2c(c1)N(Cc1ccccc1)CCS2`, the inhibition entry is “inactive”.

For `CN1C(=O)/C(=C/c2cccc(Cl)c2)Sc2ccc(C(=O)N3CCCC3)cc21`, the inhibition result is “inactive”.

Take `O=C(COC(=O)/C=C/c1cccc(C(F)(F)F)c1)NCc1ccccc1`: the inhibition entry is “inactive”.

Turning to `CCC(=O)Nc1nc(C)c(C(=O)N2CCCCC2)s1`, the inhibition entry was “inactive”.

Take `O=C1c2ccccc2C(=O)N1CCC(c1ccccc1)c1ccco1` (centres undefined): the inhibition result was “inactive”.

`CCc1ccccc1NC(=O)c1onc(C)c1Cl`: the inhibition entry is “inactive”.

`CC1(C)CC(=O)C2=C(C1)N(c1ccc(F)cc1)C(=O)CC2c1ccsc1` (centres undefined): the inhibition entry was “inactive”.

As to `CCc1cc(CNC(=O)C2CCC(=O)N(Cc3cccc(F)c3)C2)on1` (centres undefined), the inhibition entry is “inactive”.

As for `Fc1ccccc1CSc1ccc(-c2ccco2)nn1`, the inhibition entry is “inactive”.

On to `COc1cccc(NC(=O)CSc2nncn2-c2ccccn2)c1`, for which the inhibition entry was “inactive”.

`CCCCn1c(NCc2ccccc2NS(=O)(=O)c2ccc(C)cc2)nc2ccccc21`: the inhibition result is “inactive”.

For the molecule `CCN1CCN(c2nc3ccccc3nc2C(C#N)S(=O)(=O)c2ccc(C)cc2)CC1` (centres undefined), the inhibition result is “inactive”.

On to `N#CCCn1c2ccccc2c2nc3ccccc3nc21`, for which the inhibition result is “inactive”.

On to `Cc1cccc(S(=O)(=O)c2c(N)n(/N=C/c3ccccc3)c3nc4ccccc4nc23)c1`, for which the inhibition result was “inactive”.

As for `CCCN(CCC)c1nc(C)cc(C(C#N)c2nc3ccccc3o2)n1` (centres undefined), the inhibition entry was “inactive”.

As to `CS(=O)(=O)c1cnc2c(-c3ccsc3)cnn2c1N`, the inhibition entry is “inactive”.

As to `CS(=O)(=O)c1cnc2c(-c3ccc(F)cc3)cnn2c1N`, the inhibition entry was “inactive”.

As for `Cc1ccc(OCC(O)Cn2c(N)nc3c2c(=O)n(C)c(=O)n3C)cc1` (centres undefined), the inhibition entry is “inactive”.

For the molecule `C=C(C)Cn1c(-c2ccc(OC)cc2)nc2ccccc21`, the inhibition result was “inactive”.

Consider `CC(C)Cc1nc(N2CCOCC2)c(C#N)c2c1COC(C)(C)C2`, for which the inhibition result is “inactive”.

On to `C1CCC(n2nnnc2CN2CCN(C3CCCC3)CC2)CC1`, for which the inhibition result was “inactive”.

For the molecule `CCCCC(=O)Nc1ccc(F)c(Cl)c1`, the inhibition entry is “inactive”.

Consider `CCN(CC)C(=O)C(=O)c1cn(CC(=O)N2CCc3ccccc3C2)c2ccccc12`, for which the inhibition entry is “inactive”.

On to `Cc1ccccc1-c1ncc(CN2CCN(C3CCCC3)C(CCO)C2)cn1` (centres undefined), for which the inhibition entry was “inactive”.

On to `COc1cccc(/C=C/C(=O)c2cccc([N+](=O)[O-])c2)c1OC`, for which the inhibition result was “inactive”.

With `COC(=O)c1cn(C(=O)c2ccco2)c2ccccc12`, the inhibition result is “inactive”.

On to `COC(=O)c1ccc(OC(=O)c2cccnc2)cc1`, for which the inhibition entry is “inactive”.

Take `COc1ccc(N(C(=O)c2cccnc2)S(=O)(=O)c2cccc([N+](=O)[O-])c2)cc1`: the inhibition result is “inactive”.

As to `O=C(On1c(-c2ccccc2)nc2ccccc2c1=O)c1ccco1`, the inhibition entry was “inactive”.

Consider `CCNC(=O)c1ccc(C2SCC(=O)N2CCc2ccccc2)cc1` (centres undefined), for which the inhibition result was “inactive”.

In the case of `COc1ccc(C[C@H]2CN3C(=NC[C@H]3Cc3ccccc3)N2CCNC(=O)c2ccc(C)c(Br)c2)cc1`, the inhibition result is “inactive”.

In the case of `CCN1CCN(CC(=O)Nc2ccc(C)c(Br)c2)CC1`, the inhibition entry is “inactive”.

`Cc1ccc(NC(=O)CCNC(=O)c2ccccc2)cc1F`: the inhibition result is “inactive”.

As to `Cc1ccnc(NC(=O)CCC(=O)N(CC(=O)NC2CCCCC2)C2CCCC2)c1`, the inhibition entry was “inactive”.

Consider `O=C(CSCc1ccccc1)Nc1cccc(C(=O)Nc2ccc(C(=O)O)cc2)c1`, for which the inhibition result was “inactive”.

In the case of `COc1ccc2c(C(=O)CN(C)C3CCCCC3)c[nH]c2c1`, the inhibition entry is “inactive”.

In the case of `CS(=O)(=O)N(CCc1ccccc1)CC(=O)Nc1ccc2c(c1)OCO2`, the inhibition result is “inactive”.

Turning to `CN1C2=CC=CC=CC2=[N+](C)C12C=CC(=[N+]([O-])[O-])C=C2[N+](=O)[O-]` (centres undefined), the inhibition result is “inactive”.

With `Cc1cccc(/C(N)=N/OC(=O)N2CCOCC2)c1`, the inhibition entry is “inactive”.

Turning to `Cc1ccn2cc(-c3ccc4c(c3)NC(=O)CO4)nc2c1`, the inhibition result is “inactive”.

On to `CC(C)n1cnnc1SCC(=O)Nc1ccc(Br)cc1F`, for which the inhibition entry is “inactive”.

In the case of `N#Cc1ccc(-c2ccc(OCC(=O)NCCCN3CCCC3=O)cc2)cc1`, the inhibition result was “inactive”.

As for `C1=C(CCNc2ncnc3c2[nH]c2ccccc23)CCCC1`, the inhibition entry is “inactive”.

As to `COc1ccc(-n2ncc3c(NCc4ccccn4)ncnc32)cc1`, the inhibition entry is “inactive”.

Regarding `Cc1ccc(-c2[nH]ncc2/C=N/n2c(C)nc3ccccc3c2=O)cc1`, the inhibition result is “inactive”.

For the molecule `Cc1ccc(/C=N/n2c(C)nc3ccccc3c2=O)s1`, the inhibition result was “inactive”.

On to `O=C(C[n+]1cc(-c2ccccc2)n2c1CCC2)c1cccs1`, for which the inhibition result was “inactive”.

`CCOC(=O)Cc1csc(NC(=O)c2ccc(S(=O)(=O)N3CCCC3)cc2)n1`: the inhibition result was “inactive”.

Take `O=C(/C=C/c1ccc(O)cc1)c1ccccc1`: the inhibition result is “inactive”.

For `COc1cccc(C2=NO[C@@H]3C(=O)N(Cc4ccccc4)C(=O)[C@H]23)c1OC`, the inhibition result is “inactive”.

For the molecule `CCc1nnc(NS(=O)(=O)c2ccc(NC(=S)NC(=O)/C=C/c3ccc([N+](=O)[O-])cc3)cc2)s1`, the inhibition entry was “inactive”.

Regarding `Cc1cc2ncn(/N=C/c3ccc([N+](=O)[O-])o3)c2cc1C`, the inhibition entry is “inactive”.

For `Cc1ccc2[nH]c(C(=O)O)c(NC(=O)CN3CCN(c4cccc(C)c4C)CC3)c2c1`, the inhibition entry is “inactive”.

Regarding `Cc1ccc(C(C(=O)NCCc2ccccc2)N(C(=O)c2csnn2)C2CC2)o1` (centres undefined), the inhibition entry is “inactive”.

For the molecule `[O-][n+]1c2ccccc2cc2ccccc21`, the inhibition result was “inactive”.

As for `Cc1ccc(S(=O)(=O)NCC(=O)OCN2C(=O)c3ccccc3C2=O)cc1`, the inhibition entry is “inactive”.

On to `CCCOc1ccc(N2C(=O)C3C(C(C)C)NC4(C(=O)c5ccccc5C4=O)C3C2=O)cc1` (centres undefined), for which the inhibition result is “inactive”.

For the molecule `COc1ccc(-c2csc(N)n2)cc1F`, the inhibition result is “inactive”.

Consider `Cc1nc2ccc(NC(=O)c3cccc(C(F)(F)F)c3)cc2o1`, for which the inhibition entry was “inactive”.

In the case of `CNC(=O)Nc1cccc(C(F)(F)F)c1`, the inhibition entry was “inactive”.

As to `O=C(CNC(=O)Cn1ccc2ccccc2c1=O)NCCCN1CCCCCC1`, the inhibition entry was “inactive”.

For `Cc1cc(C)cc(NC(=O)C(Sc2nnc(C)c(=O)[nH]2)c2ccccc2)c1` (centres undefined), the inhibition entry is “inactive”.

On to `CCCC1C(c2ccc(OC)cc2)C(C#N)(C#N)C2(C#N)CC1(N)NC2=O` (centres undefined), for which the inhibition entry is “inactive”.

On to `O=C(Nc1ccc(Br)cc1)N1CCCCC1`, for which the inhibition result is “inactive”.

On to `CCNC(=S)N1CCN(CC)CC1`, for which the inhibition result was “inactive”.

For the molecule `O=C1NC(=S)S/C1=C1\Sc2ccccc2N1CCCS(=O)(=O)O`, the inhibition entry is “inactive”.

For `CN1Cc2ccccc2N(CC(=O)NCc2ccccc2)C1=O`, the inhibition result was “inactive”.

For `Cc1cc(Cl)ccc1OCCCC(=O)N1CCCc2ccccc21`, the inhibition entry is “inactive”.

On to `Cn1c(=O)c(=O)n(C)c2cc(S(=O)(=O)N3CCc4ccccc43)ccc21`, for which the inhibition result is “inactive”.

For `Cc1cc(NC(=O)CSc2nnc(-c3cccnc3)n2N)no1`, the inhibition entry was “inactive”.

Take `O=C1N/C(=C/c2ccc(N3CCOCC3)cc2)C(=O)N1Cc1ccc(F)cc1`: the inhibition result is “inactive”.

As for `O=C(O)CC/C(=C\c1ccccc1[N+](=O)[O-])c1nc2ccccc2s1`, the inhibition result is “inactive”.

With `O=C(OCc1nc2ccccc2s1)c1ccco1`, the inhibition entry was “inactive”.

Take `CCOc1ccc(NC(N)=O)cc1`: the inhibition result is “inactive”.

With `C/C(=N\Nc1ccc(C)c(Cl)c1)c1cccnc1`, the inhibition result was “inactive”.

Consider `CCOc1ccc(-c2nc(N)ncc2-c2ccccc2)c(O)c1`, for which the inhibition result was “inactive”.

Turning to `CCOC(=O)c1ccc(NC(=O)C2CCC(CNc3c(N4CCOCC4)c(=O)c3=O)CC2)cc1` (centres undefined), the inhibition result was “inactive”.

`Cc1nnc(SCC(=O)N(C(C)C)C(C)C)[nH]c1=O`: the inhibition result was “inactive”.

`CCc1nc(SCC(=O)Nc2ccc(N(C)C)cc2)c2ccccc2n1`: the inhibition result was “inactive”.

On to `C#CCOC(=O)c1ccccc1C(=O)OCC#C`, for which the inhibition result is “inactive”.

On to `O=C(NCCCNc1ccnc2cc(Cl)ccc12)c1ccccc1F`, for which the inhibition entry was “inactive”.

For the molecule `COc1ccc(NC(=O)Cn2cnc3c(cnn3C(C)(C)C)c2=O)cc1OC`, the inhibition entry was “inactive”.

`Cc1nc2cc(C(=O)N3CCC4(CC3)OCCO4)ccc2n1-c1cccc(F)c1`: the inhibition entry is “inactive”.

For the molecule `COC(=O)c1ccc(NC(=O)CO/N=C2\CCCc3nonc32)cc1`, the inhibition entry was “inactive”.

(Values after PubChem BioAssay AID2384 (Southern Research Specialized Biocontainment Screening …, 2010).)
